In PubChem BioAssay (NCI) one finds growth data, which are given here for 24 molecules.

Common to all, as to experiment: NCI-60 one-dose screen, 48 h (100 = growth as untreated, 0 = no growth, -100 = all killed)
Details in all cases: 10 µM

The test system of assay [1] is NCI-H226 lung.
Assay [2] concerns NCI-H322M lung.
Assay [3] relates to HOP-62 NSCLC.
Assay [4] relates to NCI-H460 lung.
The subject of assay [5] is HOP-92 NSCLC.
The subject of assay [6] is NCI-H522 lung.
Assay [7] concerns A549/ATCC NSCLC.
Assay [8] relates to 786-0 renal.
The test system of assay [9] is COLO 205 colon.

About 83,000 compounds went through this panel and 20% of them were active in at least one assay; those are over-represented in the sample as a whole.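 In brief: 96-well plates, 48 h treatment, single concentration, percent growth endpoint.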 A number with no mark means an inactive call. Activity calls are given as the source filed them. Rule for the calls: active = growth percent below 10; inactive = the rest.

On to `O=[N+]([O-])c1ccc(Br)o1`, for which the growth in assay [1] is 93.1%; in [2] it was 103%; in assay [3], 100%; in assay [4] it was 113%; in [5], 102%; in [6], 84.4%. Also, the growth in assay [7] was 104%; in [8], 99.2%; in assay [9], 105%.

For `Cc1cc(C(C)(C)CC(C)(C)C)ccc1OCCOCC[N+](C)(C)Cc1ccccc1`, the growth is 20.6% in assay [2]; -83.5% (active) in assay [3]; -72.2% (active) in assay [4]; -72.5% (active) in assay [5]; -50.1% (active) in assay [6]; 36.7% in assay [7]. For the same molecule, the growth in [8] is -19.4% (active); in [9], -81.6% (active).

For `Cn1cnc([N+](=O)[O-])c1Sc1nnc(-c2ccccc2)c(-c2ccccc2)n1`, the growth was 77.1% in assay [1]; 102% in [2]; 97.3% in assay [3]; 113% in assay [4]; 71.1% in assay [5]; 85.4% in assay [6]. The growth in [7] is 114%; in [8] it was 85.4%; in assay [9] it was 90.2%.

For `CCCOCC(O)CNCCN` (stereo unspecified), the growth in [1] is 121%; in [2], 105%; in assay [3] it was 92.6%; in assay [4], 104%; in [5], 56.9%; in assay [6] it was 102%. For the same molecule, the growth in [7] was 102%; in assay [8], 105%; in assay [9], 110%.

With `CC1(C)CC(=O)c2c(nc3ccc(Cl)cc3c2-c2ccccc2)C1`, the growth in assay [1] is 97.6%; in assay [2], 103%; in [3], 92.1%; in [4], 90.1%; in [5], 45.6%; in assay [6], 73%. The growth is 95.7% in [7], 101% in assay [8] and 94.5% in assay [9].

Consider `COc1ccc(C2C=C(c3ccc(OC)c(OC)c3)N=C3SC=CN32)c(Br)c1` (stereo unspecified), for which the growth in assay [1] was 70.7%; in [2], 87.5%; in [3] it was 103%; in assay [4], 87.5%; in assay [5], 77.5%; in assay [6], 60.8%. Moreover, the results for the growth in assay [7], in [8] and in [9] were 82.3%, 92.3% and 94.8%, respectively.

`Cc1ccc(S(=O)(=O)N2CCc3ccccc3CC2)cc1`: the growth in assay [1] was 54.3%; in [2], 99%; in assay [3] it was 97.9%; in assay [4] it was 90.8%; in assay [5], 71.9%; in assay [6], 74.1%. Further, the growth in assay [7] was 72.1%; in assay [8], 79.3%; in assay [9], 81%.

For the molecule `Nc1ccc(Sc2ccc3c4c2cccc4c(=O)n2c4ccccc4nc32)cc1`, the growth in assay [1] is 40.6%; in [2], 61.8%; in assay [3], 51.2%; in assay [4], 9.47% (active); in [5] it was 28.7%; in assay [6] it was 60%. For the same molecule, the growth was 20.6% in assay [7], 37.3% in [8] and 50.8% in assay [9].

As for `COc1ccc(-c2nnc(COc3ccc(NC(=O)Nc4cccc(C(F)(F)F)c4)cc3F)o2)cc1`, the growth is 87.9% in [1]; 43.4% in assay [2]; 67.4% in assay [3]; 39.3% in assay [4]; 25.5% in assay [5]; -21.2% (active) in assay [6]. The growth in [7] is 57.8%; in [8] it was 78.9%; in [9] it was 88.1%.

With `CC(=O)O[C@H]1CC[C@@]2(C)[C@@H](CC[C@@H]3[C@@H]2CC[C@]2(C)C=C(C=O)C[C@@H]32)C1`, the growth in [1] was 119%; in assay [2], 90.9%; in assay [3] it was 33.3%; in [4], 103%; in assay [5], 76.2%; in assay [6], 93.1%. Moreover, the growth in [7] was 95.3%; in assay [8], 102%; in assay [9], 95.4%.

Consider `COc1ccc(Cn2cc3c(c2-c2ccccc2)CC(C)(C)c2cnoc2-3)cc1`, for which the growth in assay [1] was 52.4%; in [2], 34.1%; in [3] it was 34.2%; in assay [4] it was 9.42% (active); in assay [5], 59.9%; in assay [6], 43.3%. For the same molecule, the results for the growth in assay [7], in [8] and in [9] were 49.6%, 35.4% and 2.39% (active), respectively.

In the case of `CC1(C)CC(OCCCC[P+](c2ccccc2)(c2ccccc2)c2ccccc2)CC(C)(C)N1O`, the growth in assay [2] was 9.8% (active); in assay [3], 13.3%; in [4] it was 2.69% (active); in [5], -41.4% (active); in assay [6], -14.3% (active); in [7] it was 6.09% (active). For the same molecule, the results for the growth in assay [8] and in assay [9] were -12.4% (active) and -55.3% (active), respectively.

As to `Cc1cc(C)c(/C=C2\C(=O)Nc3ccc(NC(=O)CCCCCCC(=O)NO)cc32)[nH]1`, the growth in assay [1] was 65.6%; in assay [2] it was 31.3%; in assay [3], 34%; in assay [4], 77.4%; in assay [5], -30.4% (active); in [6] it was -10.6% (active). The growth in assay [7] is 82%; in assay [8] it was 72%; in [9], 3.61% (active).

For `N#C/C(=C/c1cc([N+](=O)[O-])ccc1Cl)C(N)=O`, the growth was 94.4% in [1]; 97.2% in assay [2]; 94.8% in assay [3]; 110% in assay [4]; 87.8% in [5]; 87.7% in assay [6]. Moreover, the values for the growth in [7], in assay [8] and in assay [9] were 106%, 104% and 117%, respectively.

For `C#C[C@]1(O)CC[C@H]2[C@@H]3CC[C@H]4CC(F)(F)CC[C@]4(C)[C@H]3CC[C@@]21C`, the growth in [1] is 90.4%; in assay [2], 89%; in [3], 67.5%; in [4] it was 83.9%; in assay [5], 93.8%; in assay [6], 105%. In addition, the growth in assay [7] was 77.2%; in [8], 101%; in [9], 90.9%.

As for `O=C(COc1ccc(-c2nc3ccccc3[nH]2)cc1)N=Nc1c(O)[nH]c2ccccc12`, the growth is 116% in assay [1]; 96.1% in assay [2]; 105% in assay [3]; 97.8% in assay [4]; 79.8% in assay [5]; 94% in assay [6]. Besides, the growth was 106% in [7], 96.8% in [8] and 92.4% in [9].

As to `O=c1ccc2nc(-c3ccccc3)nn(-c3ccccc3)c-2c1`, the growth was 68.1% in assay [1]; 88.2% in assay [2]; 69.5% in [3]; 81.4% in assay [4]; -33% (active) in assay [5]; -90.5% (active) in assay [6]. The growth in [7] was 73.7%; in [8], 48.6%; in assay [9], -78.8% (active).

Take `COc1cccc2c1C(=O)c1c(O)c3c(c(O)c1C2=O)C[C@@](O)(C(=O)COC(=O)c1cccnc1)C[C@@H]3OC1CC(N)C(O)C(C)O1` (stereo partly specified): the growth in assay [1] was -28.5% (active); in assay [2] it was -19.5% (active); in assay [3] it was -7.51% (active); in assay [4], 4.13% (active); in assay [5], -26.3% (active); in assay [6], -75.6% (active). In addition, the growth in assay [7] is -0.944% (active); in assay [8], 3.23% (active); in assay [9], -68.8% (active).

Regarding `O=C(N/N=c1/ccoc2cccnc12)N1CCN(c2ncccn2)CC1`, the growth in assay [2] is 39.1%; in assay [3], 24.5%; in [4], 15.2%; in [5] it was 64.2%; in assay [6], 9.96% (active); in assay [7] it was 17.6%. Moreover, the figures for the growth in assay [8] and in assay [9] were 40.4% and 4.3% (active), respectively.

Turning to `CCCCn1c(=O)[nH]c(N)c(C(c2ccc(Cl)cc2)c2c(N)[nH]c(=O)n(CCCC)c2=O)c1=O`, the growth in assay [1] was 58.7%; in [2], 63.6%; in assay [3], 59.1%; in [4], 32%; in assay [5] it was 54.7%; in [6], 37.9%. Also, the growth in [7] was 40.2%; in assay [8], 41%; in assay [9] it was 43.9%.

Turning to `c1ccc(C2CCCCC2)c(OCCCCCN2CCNCC2)c1`, the growth in assay [1] is 84.7%; in assay [2] it was 72.6%; in assay [4], 4.61% (active); in assay [5], 29.4%; in assay [6] it was 60.8%; in [8], 60.1%. Further, in [9], the growth was -74.6% (active).

On to `Cc1ncc([N+](=O)[O-])n1CCOc1ccc(C(=O)/C=C/c2ccc(C(F)(F)F)cc2)cc1`, for which the growth in assay [1] is 76.2%; in assay [2] it was 66.4%; in assay [3], 88.9%; in assay [4], 79.5%; in assay [5], 67.1%; in [6] it was 67.1%. Also, the growth was 55.5% in assay [7], 63.3% in assay [8] and 61.2% in assay [9].

As for `COc1cc(CSc2nc3ccc(Cl)cc3c(=O)n2Cc2ccccc2)cc(OC)c1OC`, the growth in assay [1] was 47.9%; in assay [2], 47.5%; in [3] it was 37.7%; in assay [4] it was 20.5%; in [5], 71.3%; in assay [6], -0.0842% (active). Also, the results for the growth in assay [7], in assay [8] and in assay [9] were 42.2%, 43.4% and -37.8% (active), respectively.

Take `CCCCCCCCCCCCCCCCn1cc[n+](C)c1`: the growth in [1] is -60.5% (active); in assay [2] it was 8.28% (active); in [3], -82.7% (active); in assay [4], -87.9% (active); in assay [5], -80.2% (active); in assay [6], -87.4% (active). For the same molecule, the growth in assay [7] is -50.9% (active); in assay [8], -90.4% (active); in assay [9], -46% (active).
